High-throughput results: PubChem, National Center for Advancing Translational Sciences (NCATS)
Shown are actives, neighbours in structure and some others; about 3% of the full set was active somewhere.
VDR inhibitor: vitamin D3 receptor (human) inhibition | Potency, µM, for inactives: max response, negative = inhibition, usual class: inhibitors | 0.93% of 400,000 active | VDR-SRC2-3 peptide fluorescence polarization, 2 h
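Two reagent solutions held at 4 deg C in the dark were dispensed, compounds pinned at 23 nl, and the mixture incubated 2 h at room temperature. Read-out: fluorescence polarization of VDR–SRC2-3 peptide binding.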
ALOX12 inh: blocks human arachidonate 12S-lipoxygenase. 1.1% of 580,000 active. Potency, µM (highest dose often 108 µM), for inactives: top-dose activity change, negative = inhibition, hits mostly inhibitors. purified 12hLO, xylenol orange hydroperoxide absorbance. P18054
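Purified human 12hLO at 150 nM in 25 mM Hepes, 0.01% Triton X-100, pH 7.0, preincubated 15 min at room temperature with compound. Reaction started with 40 uM arachidonic acid, 30 min at room temperature. Hydroperoxide measured by Fe-xylenol orange, 573/405 nm absorbance ratio.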
KAT2A inh: inhibitors of human GCN5L2 histone acetyltransferase; Potency, µM (top dose mostly 58.9 µM), inactives show at the top dose activity change, negative = inhibition, usual class: inhibitors; Q92830; AID 504327; 0.21% of 390,000 active; GCN5L2 HAT assay, ThioGlo1 CoA-SH fluorescence
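Free CoA generated was detected with ThioGlo1 (50uM) fluorescence at Ex340nm/Em540nm, read immediately and after 20 min at room temperature. Enzyme, 20 nM in HEPES pH 7.5 buffer, saw compounds 15 min before adding 75uM H3(1-25) peptide and 70uM acetyl-CoA.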
PLK1 PBD inh: PLK1 (human) polo-box domain binding inhibition; P53350; Plk1 PBD binding of FITC phosphopeptide, fluorescence polarization; Potency, µM, for the others: max response, negative = inhibition, usual class: inhibitors; 2.8% of 360,000 active; AID 720504; note: series mostly up to about 57 µM; nearly all actives have a fitted effect of over 65% in size
TbPYK confirm: Trypanosoma brucei pyruvate kinase inhibition, cherry-pick confirmation; shares compounds with PLK1 PBD inh; recombinant TbPYK, Kinase-Glo ATP luminescence; Potency, µM (highest dose often 76.9 µM), for the others: at the highest dose activity change, negative = inhibition, hits mostly inhibitors; 67% of 890 active; AID 720569; note: nearly all actives have a fitted effect of over 70% in size
TbPYK ADP-Glo: TbPYK inhibition, orthogonal confirmation. shares compounds with PLK1 PBD inh. recombinant TbPYK, ADP-Glo luminescence, 60 min. Potency, µM (top dose mostly 76.9 µM), for the others: top-dose activity change, negative = inhibition, most hits filed as inhibitors. 62% of 890 active; note: nearly all actives have a fitted effect of over 75% in size
The depositor's hits bear a star; [ ] = remark or other dose. Calls come from the whole dose curve; as a rule, active = well fitted curve in the direction sought with a large enough effect; inconclusive = small, poorly fitted or top-dose-only effect, or another doubt; inactive = no such curve, though single readings can be large; an effect the other way counts as inactive or inconclusive. % is set by controls: 0 for no effect and ±100 for the full control effect; potency is the fitted concentration of half-maximal effect.

`O=C(O)/C=C/C(=O)NNC(=O)c1cc(-c2ccccc2)n[nH]1` gave VDR inhibitor inconclusive, ALOX12 inh inconclusive, KAT2A inh -15.2%, PLK1 PBD inh 29.9µM*, TbPYK confirm inconclusive and TbPYK ADP-Glo inconclusive.
`NC(=O)c1ccc(N2CCN(c3ccc(O)cc3)CC2)c([N+](=O)[O-])c1` gave VDR inhibitor -11.2%, ALOX12 inh inconclusive, KAT2A inh 0.0%, PLK1 PBD inh -4.6%, TbPYK confirm 14.1µM* and TbPYK ADP-Glo inconclusive.
For CN(Cc1cccs1)C(=O)c1ccc(-c2ccccc2)cc1 the results were ALOX12 inh 1.7%.
For COc1cccc(C(=O)NC(=S)Nc2ccc(Cl)c(C(=O)O)c2)c1 the results were VDR inhibitor -1.3%, ALOX12 inh inconclusive and PLK1 PBD inh -26.8%.
`O=C1S/C(=C\c2ccc(N3CCOCC3)o2)C(=O)N1Cc1c(F)cccc1Cl` gave VDR inhibitor inconclusive, ALOX12 inh 31.6µM*, KAT2A inh inconclusive, PLK1 PBD inh 55.5%, TbPYK confirm 17.8µM* and TbPYK ADP-Glo 14.1µM*.
`O=C(Cn1ncc2ccccc2c1=O)NC1CCCCC1` gave ALOX12 inh -22.2%.
For CCOC(=O)c1c(O)cc(C)[nH]c1=O the results were VDR inhibitor -23.3%, ALOX12 inh -1.9%, KAT2A inh -21.3% and PLK1 PBD inh -0.5%.
For Cc1cc(Cl)ccc1NC(=O)C1CC2CCC1C2 (stereo not given) the results were ALOX12 inh 8.8%.
`O=C(CCCn1c(=S)[nH]c2ccsc2c1=O)Nc1ccc2c(c1)OCCO2` gave VDR inhibitor -17.0%, ALOX12 inh 0.0%, KAT2A inh -8.5%, PLK1 PBD inh -6.6%, TbPYK confirm 10µM* and TbPYK ADP-Glo 14.1µM*.
Screening CCOC(=O)c1sc(N/N=C/c2ccccc2)nc1C returned VDR inhibitor 44.7µM*, ALOX12 inh inconclusive, KAT2A inh -16.7%, PLK1 PBD inh 8.44µM*, TbPYK confirm 14.1µM* and TbPYK ADP-Glo 28.2µM*.
CCC1=NN2C(=N)/C(=C/c3ccc(OS(=O)(=O)c4ccccc4)cc3)C(=O)N=C2S1 was read as VDR inhibitor inconclusive, KAT2A inh -27.9% and PLK1 PBD inh inconclusive.
`CSc1nc(N)c(C#N)c(-c2ccc(Cl)cc2)c1C#N` gave VDR inhibitor -4.4%, ALOX12 inh 34.8%, KAT2A inh -26.2% and PLK1 PBD inh -6.4%.
`COc1ccc(-c2cc(=O)c3c(O)cc(O)cc3o2)cc1` gave VDR inhibitor -21.0%, ALOX12 inh -16.3%, KAT2A inh -2.2% and PLK1 PBD inh -3.4%.
`CCOc1cccc(C(=O)NC(=S)Nc2ccc(N3CCCC3)cc2)c1` gave VDR inhibitor 7.4%, ALOX12 inh inconclusive, KAT2A inh -4.0% and PLK1 PBD inh -13.7%.
Screening O=[N+]([O-])c1ccc2c(c1)-c1ccccc1C2O (stereo not given) returned ALOX12 inh 7.08µM*, PLK1 PBD inh 8.44µM*, TbPYK confirm inconclusive and TbPYK ADP-Glo 35.5µM*.
For O=C1C=CC(=O)N1c1ccc2c(c1)C(NC(=O)C(F)(F)F)c1ccccc1-2 (stereo not given) the results were VDR inhibitor 44.7µM*, ALOX12 inh inconclusive, PLK1 PBD inh 6.7µM*, TbPYK confirm 7.94µM* and TbPYK ADP-Glo 10µM*.
Screening Fc1ccc(C[n+]2csc3ccccc32)cc1 returned VDR inhibitor 39.8µM*, ALOX12 inh inconclusive, KAT2A inh -10.4%, PLK1 PBD inh 11.9µM*, TbPYK confirm 7.94µM* and TbPYK ADP-Glo 12.6µM*.
`Cc1ccc(S(=O)(=O)n2c([N+](=O)[O-])cnc2C)c(C)c1C` gave VDR inhibitor 44.7µM*, ALOX12 inh inconclusive, KAT2A inh -2.1%, PLK1 PBD inh 21.2µM*, TbPYK confirm 3.8% and TbPYK ADP-Glo -4.5%.
CC(=O)Oc1ccc(N2C(=O)C3C4C=CC(CO)(O4)C3C2=O)cc1 (stereo not given) was read as VDR inhibitor 44.7µM*, ALOX12 inh -13.9%, KAT2A inh inconclusive, PLK1 PBD inh 26.7µM*, TbPYK confirm -48.2% and TbPYK ADP-Glo inconclusive.
Screening O=C(Cn1cc(S(=O)(=O)Cc2ccc([N+](=O)[O-])cc2)c2ccccc21)N1CCOCC1 returned VDR inhibitor 4.6%, ALOX12 inh inconclusive, KAT2A inh -29.9%, PLK1 PBD inh -22.2%, TbPYK confirm 15.8µM* and TbPYK ADP-Glo 25.1µM*.
`COc1ccc(C(=O)Oc2c(Sc3ccccc3)c(C)nn2-c2ccccc2)c(OC)c1` gave VDR inhibitor -27.4%, ALOX12 inh inconclusive and KAT2A inh -1.6%.
For Cc1cc(Cl)ccc1NC(=S)NCc1ccccc1 the results were VDR inhibitor -3.6%, ALOX12 inh inconclusive, KAT2A inh -5.7% and PLK1 PBD inh -18.5%.
`[C-]#[N+][C@H](O[C@@H]1O[C@H](CO)[C@@H](O)[C@H](O)[C@H]1O)c1ccccc1` gave VDR inhibitor -0.8%, ALOX12 inh -4.4% and PLK1 PBD inh 0.9%.
Cc1ccccc1NC(=O)c1sc2nc(N3CCOCC3)c3c(c2c1N)CCCC3 was read as VDR inhibitor 6.9%, ALOX12 inh inconclusive, KAT2A inh inconclusive, PLK1 PBD inh inconclusive, TbPYK confirm inconclusive and TbPYK ADP-Glo 3.98µM*.
`C=CCNC(=O)c1ccc2c(=O)n(CCCN3CCCC3=O)c(=S)[nH]c2c1` gave VDR inhibitor -18.5%, ALOX12 inh -24.5%, KAT2A inh -7.1% and PLK1 PBD inh -9.1%.
`COC(=O)c1ccc2[nH]c(C)cc(=O)c2c1` gave VDR inhibitor 31.2%, ALOX12 inh 250.1%, KAT2A inh -10.0% and PLK1 PBD inh 0.2%.
`COc1cccc(C(c2sc3nc(C)nn3c2O)N2CCc3ccccc3C2)c1` (stereo not given) gave VDR inhibitor -22.1%, ALOX12 inh 31.6µM*, KAT2A inh -10.7%, PLK1 PBD inh inconclusive, TbPYK confirm 20µM* and TbPYK ADP-Glo 25.1µM*.
Screening CCCn1c(SCC(=O)c2cc(OC)ccc2OC)nnc1C(C)C returned VDR inhibitor -16.4%, ALOX12 inh inconclusive, KAT2A inh 2.9%, PLK1 PBD inh inconclusive, TbPYK confirm 15.8µM* and TbPYK ADP-Glo 15.8µM*.
Screening Oc1ccc(C23CC4CC(CC(C4)C2)C3)cc1O returned VDR inhibitor 10.0%, ALOX12 inh inconclusive, KAT2A inh -0.1%, PLK1 PBD inh -17.5%, TbPYK confirm 20µM* and TbPYK ADP-Glo 20µM*.
For Cc1[nH]cnc1C(=O)N/N=C/c1c(Cl)cccc1Cl the results were VDR inhibitor -16.4%, ALOX12 inh -3.9%, KAT2A inh -4.2%, PLK1 PBD inh 1.2%, TbPYK confirm 20µM* and TbPYK ADP-Glo 12.3%.
